# Publication PMC7862700, “An all-to-all approach to the identification of sequence-specific readers for epigenetic DNA modifications on cytosine”
# Tests used:
# Test in all cases: DAPPL (digital affinity profiling via proximity ligation, sequencing); 10 mM Tris-HCl pH 7.5, 50 mM NaCl, 1 mM DTT, 4% glycerol, room temperature, 30 min; GST-TFs on glutathione beads, 16-mer random dsDNA library, 0.1% formaldehyde crosslink after washing; high values mean tight binding
# FLI1 = molecular target: T1, FLI1 (Homo sapiens, UniProt Q01543 1-452); conditions: protein: recombinant; tags: N-terminal GST; dsDNA, one strand shown
# T1 sequence: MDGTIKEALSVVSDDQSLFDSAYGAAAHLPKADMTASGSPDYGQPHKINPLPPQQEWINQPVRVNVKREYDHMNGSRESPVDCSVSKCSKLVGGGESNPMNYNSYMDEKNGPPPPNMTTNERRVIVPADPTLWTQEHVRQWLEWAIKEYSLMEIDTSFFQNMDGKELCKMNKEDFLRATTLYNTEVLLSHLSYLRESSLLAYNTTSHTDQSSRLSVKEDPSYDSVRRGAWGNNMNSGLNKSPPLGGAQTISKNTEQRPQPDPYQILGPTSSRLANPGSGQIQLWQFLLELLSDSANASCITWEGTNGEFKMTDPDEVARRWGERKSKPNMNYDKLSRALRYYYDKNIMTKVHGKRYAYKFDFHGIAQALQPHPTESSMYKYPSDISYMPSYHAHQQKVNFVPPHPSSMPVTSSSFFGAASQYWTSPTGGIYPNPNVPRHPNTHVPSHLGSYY
# Outline: (§1)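 Yeast served to express human transcription factors as GST fusions, which were then captured on glutathione beads and labelled with DNA barcodes. Pooled with a tag-only sample, they were incubated with 200 nmole of a 16-mer random double-stranded DNA library for 30 min at room temperature in Tris/NaCl/DTT/glycerol buffer, washed, crosslinked with 0.1% formaldehyde, ligated by proximity, amplified by PCR and sequenced. Dividing each hexamer's read frequency for a factor by its frequency for the tag-only sample gives the binding signal.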
# ELK1 = molecular target: T2, ELK1 (Homo sapiens, UniProt P19419 1-428); conditions: protein: recombinant; tags: N-terminal GST; dsDNA, one strand shown
# T2 sequence: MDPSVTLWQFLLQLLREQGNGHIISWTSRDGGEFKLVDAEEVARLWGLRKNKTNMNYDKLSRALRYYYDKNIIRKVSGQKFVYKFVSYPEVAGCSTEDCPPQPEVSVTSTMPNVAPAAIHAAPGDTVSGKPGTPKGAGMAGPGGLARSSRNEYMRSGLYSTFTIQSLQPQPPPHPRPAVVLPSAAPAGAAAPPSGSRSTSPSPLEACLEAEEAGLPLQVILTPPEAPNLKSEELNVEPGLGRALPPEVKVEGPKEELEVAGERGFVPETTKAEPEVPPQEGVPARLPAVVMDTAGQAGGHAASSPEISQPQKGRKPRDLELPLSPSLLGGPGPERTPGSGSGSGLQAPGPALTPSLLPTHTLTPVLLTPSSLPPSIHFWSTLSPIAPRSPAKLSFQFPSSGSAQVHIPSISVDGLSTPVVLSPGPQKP
# Outline: as §1
# GABPA = molecular target: T3, GABPA (Homo sapiens, UniProt Q06546 1-454); conditions: protein: recombinant; tags: N-terminal GST; dsDNA, one strand shown
# T3 sequence: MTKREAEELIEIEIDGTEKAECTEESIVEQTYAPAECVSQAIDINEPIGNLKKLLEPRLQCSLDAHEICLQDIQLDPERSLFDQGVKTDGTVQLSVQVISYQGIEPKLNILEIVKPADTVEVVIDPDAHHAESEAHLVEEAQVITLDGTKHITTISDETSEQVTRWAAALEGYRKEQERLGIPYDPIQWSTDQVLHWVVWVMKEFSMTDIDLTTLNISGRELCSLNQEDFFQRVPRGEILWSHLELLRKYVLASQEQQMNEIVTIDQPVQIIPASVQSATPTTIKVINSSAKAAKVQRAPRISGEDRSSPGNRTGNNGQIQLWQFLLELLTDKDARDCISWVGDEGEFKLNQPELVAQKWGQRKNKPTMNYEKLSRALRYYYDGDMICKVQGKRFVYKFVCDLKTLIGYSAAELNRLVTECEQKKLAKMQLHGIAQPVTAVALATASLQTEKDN
# Outline: as §1
# ERG = molecular target: T4, ERG (Homo sapiens, UniProt P11308 1-479); conditions: protein: recombinant; tags: N-terminal GST; dsDNA, one strand shown
# T4 sequence: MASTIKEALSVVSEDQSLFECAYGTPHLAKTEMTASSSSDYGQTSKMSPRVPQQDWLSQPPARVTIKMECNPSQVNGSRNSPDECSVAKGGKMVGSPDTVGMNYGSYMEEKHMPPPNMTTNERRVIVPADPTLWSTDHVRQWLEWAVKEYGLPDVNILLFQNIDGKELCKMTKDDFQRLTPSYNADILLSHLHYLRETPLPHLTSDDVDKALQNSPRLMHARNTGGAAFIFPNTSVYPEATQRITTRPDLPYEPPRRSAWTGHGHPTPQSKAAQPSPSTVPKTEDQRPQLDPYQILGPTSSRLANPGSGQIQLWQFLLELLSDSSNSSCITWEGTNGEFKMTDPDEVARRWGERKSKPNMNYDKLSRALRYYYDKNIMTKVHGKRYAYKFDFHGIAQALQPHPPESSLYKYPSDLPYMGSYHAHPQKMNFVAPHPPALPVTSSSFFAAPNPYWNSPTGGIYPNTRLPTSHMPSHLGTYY
# Outline: as §1
# ELF1 = ELF1 (Homo sapiens, UniProt P32519 1-619); conditions: protein: recombinant; tags: N-terminal GST; dsDNA, one strand shown
# Outline: as §1
# EHF = molecular target: T5, EHF (Homo sapiens, UniProt Q9NZC4 1-300); conditions: protein: recombinant; tags: N-terminal GST; dsDNA, one strand shown
# T5 sequence: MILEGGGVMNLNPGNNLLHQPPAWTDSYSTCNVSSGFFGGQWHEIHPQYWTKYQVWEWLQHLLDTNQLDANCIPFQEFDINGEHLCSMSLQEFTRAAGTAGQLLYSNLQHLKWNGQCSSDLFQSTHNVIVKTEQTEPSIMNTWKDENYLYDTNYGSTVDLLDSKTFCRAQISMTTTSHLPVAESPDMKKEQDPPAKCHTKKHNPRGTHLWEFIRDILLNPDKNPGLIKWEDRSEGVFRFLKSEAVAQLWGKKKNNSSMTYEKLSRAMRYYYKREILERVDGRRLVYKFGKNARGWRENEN
# Outline: as §1
# SPI1 = SPI1 (Homo sapiens, UniProt P17947 1-270); conditions: protein: recombinant; tags: N-terminal GST; dsDNA, one strand shown
# Outline: as §1
# SPIB = SPIB (Homo sapiens, UniProt Q01892 1-262); conditions: protein: recombinant; tags: N-terminal GST; dsDNA, one strand shown
# Outline: as §1
# ELK3 = molecular target: T6, ELK3 (Homo sapiens, UniProt P41970 1-407); conditions: protein: recombinant; tags: N-terminal GST; dsDNA, one strand shown
# T6 sequence: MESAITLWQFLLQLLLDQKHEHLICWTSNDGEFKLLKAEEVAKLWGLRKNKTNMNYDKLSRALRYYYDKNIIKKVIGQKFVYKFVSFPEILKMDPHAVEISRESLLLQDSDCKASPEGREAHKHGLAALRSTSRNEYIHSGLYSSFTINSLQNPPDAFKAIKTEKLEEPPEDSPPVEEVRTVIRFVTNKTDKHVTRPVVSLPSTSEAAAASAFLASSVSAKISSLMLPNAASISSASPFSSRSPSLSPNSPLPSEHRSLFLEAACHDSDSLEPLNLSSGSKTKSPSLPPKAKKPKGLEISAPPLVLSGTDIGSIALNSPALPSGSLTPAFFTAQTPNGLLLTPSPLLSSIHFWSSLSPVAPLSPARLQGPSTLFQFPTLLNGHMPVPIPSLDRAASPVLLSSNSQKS
# Outline: as §1
# FEV = molecular target: T7, FEV (Homo sapiens, UniProt Q99581 1-238); conditions: protein: recombinant; tags: N-terminal GST; dsDNA, one strand shown
# T7 sequence: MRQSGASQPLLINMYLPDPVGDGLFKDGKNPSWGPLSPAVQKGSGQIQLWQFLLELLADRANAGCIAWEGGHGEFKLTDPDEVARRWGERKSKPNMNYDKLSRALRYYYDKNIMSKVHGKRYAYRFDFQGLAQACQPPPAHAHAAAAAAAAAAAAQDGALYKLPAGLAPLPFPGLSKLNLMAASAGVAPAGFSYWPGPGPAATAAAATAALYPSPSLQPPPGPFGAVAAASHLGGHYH
# Outline: as §1
# ETV5 = ETV5 (Homo sapiens, UniProt P41161 1-510); conditions: protein: recombinant; tags: N-terminal GST; dsDNA, one strand shown
# Outline: as §1
# HSF1 = HSF1 (Homo sapiens, UniProt Q00613 1-529); conditions: protein: recombinant; tags: N-terminal GST; chain copies: 3; dsDNA, one strand shown
# Outline: as §1
# SPIC = molecular target: T8, SPIC (Homo sapiens, UniProt Q8N5J4 1-248); conditions: protein: recombinant; tags: N-terminal GST; dsDNA, one strand shown
# T8 sequence: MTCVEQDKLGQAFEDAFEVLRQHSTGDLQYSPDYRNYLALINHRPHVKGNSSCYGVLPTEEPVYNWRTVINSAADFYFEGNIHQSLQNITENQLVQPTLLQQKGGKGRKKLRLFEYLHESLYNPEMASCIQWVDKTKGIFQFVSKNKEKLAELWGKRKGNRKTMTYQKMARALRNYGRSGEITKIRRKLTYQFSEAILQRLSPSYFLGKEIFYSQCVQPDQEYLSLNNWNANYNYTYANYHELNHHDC
# Outline: as §1
# ELF4 = ELF4 (Homo sapiens, UniProt Q99607 1-663); conditions: protein: recombinant; tags: N-terminal GST; dsDNA, one strand shown
# Outline: as §1
# ETV2 = molecular target: T9, ETV2 (Homo sapiens, UniProt O00321 1-342); conditions: protein: recombinant; tags: N-terminal GST; dsDNA, one strand shown
# T9 sequence: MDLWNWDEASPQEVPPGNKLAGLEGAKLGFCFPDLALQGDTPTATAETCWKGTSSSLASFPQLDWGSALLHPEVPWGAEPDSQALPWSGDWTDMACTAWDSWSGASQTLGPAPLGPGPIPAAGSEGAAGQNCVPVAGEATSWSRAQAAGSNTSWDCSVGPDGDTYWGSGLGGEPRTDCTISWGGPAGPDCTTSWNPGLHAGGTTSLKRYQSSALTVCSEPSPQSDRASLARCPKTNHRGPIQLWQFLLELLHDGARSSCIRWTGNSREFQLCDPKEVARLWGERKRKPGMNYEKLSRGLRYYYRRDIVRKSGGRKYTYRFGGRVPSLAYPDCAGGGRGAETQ
# Outline: as §1
# ELF3 = molecular target: T10, ELF3 (Homo sapiens, UniProt P78545 1-371); conditions: protein: recombinant; tags: N-terminal GST; dsDNA, one strand shown
# T10 sequence: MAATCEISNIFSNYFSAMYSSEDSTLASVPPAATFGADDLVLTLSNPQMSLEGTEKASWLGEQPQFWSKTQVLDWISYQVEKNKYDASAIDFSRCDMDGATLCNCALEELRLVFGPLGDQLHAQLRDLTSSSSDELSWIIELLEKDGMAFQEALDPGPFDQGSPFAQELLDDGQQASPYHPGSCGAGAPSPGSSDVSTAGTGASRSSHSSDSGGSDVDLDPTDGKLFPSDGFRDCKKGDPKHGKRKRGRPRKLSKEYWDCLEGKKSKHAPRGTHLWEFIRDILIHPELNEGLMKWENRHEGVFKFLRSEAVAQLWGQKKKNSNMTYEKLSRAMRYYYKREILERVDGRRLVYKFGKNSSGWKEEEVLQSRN
# Outline: as §1
# CRX = CRX (Homo sapiens, UniProt O43186 1-299); conditions: protein: recombinant; tags: N-terminal GST; dsDNA, one strand shown
# Outline: as §1
# ETV1 = ETV1 (Homo sapiens, UniProt P50549 1-477); conditions: protein: recombinant; tags: N-terminal GST; dsDNA, one strand shown
# Outline: as §1
# Chain of ELF1 (P32519 whole entry): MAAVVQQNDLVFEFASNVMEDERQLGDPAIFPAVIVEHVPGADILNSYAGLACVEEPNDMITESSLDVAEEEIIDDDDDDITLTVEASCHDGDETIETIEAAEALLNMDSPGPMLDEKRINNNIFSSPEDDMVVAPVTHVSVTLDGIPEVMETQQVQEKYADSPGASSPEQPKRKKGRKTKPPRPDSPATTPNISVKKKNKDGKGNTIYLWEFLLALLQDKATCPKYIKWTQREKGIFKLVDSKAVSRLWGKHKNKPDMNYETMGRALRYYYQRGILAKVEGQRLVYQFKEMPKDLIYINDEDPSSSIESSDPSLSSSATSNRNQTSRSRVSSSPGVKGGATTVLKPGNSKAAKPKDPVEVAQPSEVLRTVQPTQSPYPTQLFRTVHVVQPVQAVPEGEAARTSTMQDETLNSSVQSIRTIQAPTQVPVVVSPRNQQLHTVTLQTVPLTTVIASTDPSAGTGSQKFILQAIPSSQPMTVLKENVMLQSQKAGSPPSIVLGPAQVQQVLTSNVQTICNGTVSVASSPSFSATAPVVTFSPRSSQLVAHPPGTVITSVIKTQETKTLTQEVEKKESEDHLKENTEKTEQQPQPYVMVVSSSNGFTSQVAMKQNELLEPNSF
# Chain of ETV5 (P41161 whole entry): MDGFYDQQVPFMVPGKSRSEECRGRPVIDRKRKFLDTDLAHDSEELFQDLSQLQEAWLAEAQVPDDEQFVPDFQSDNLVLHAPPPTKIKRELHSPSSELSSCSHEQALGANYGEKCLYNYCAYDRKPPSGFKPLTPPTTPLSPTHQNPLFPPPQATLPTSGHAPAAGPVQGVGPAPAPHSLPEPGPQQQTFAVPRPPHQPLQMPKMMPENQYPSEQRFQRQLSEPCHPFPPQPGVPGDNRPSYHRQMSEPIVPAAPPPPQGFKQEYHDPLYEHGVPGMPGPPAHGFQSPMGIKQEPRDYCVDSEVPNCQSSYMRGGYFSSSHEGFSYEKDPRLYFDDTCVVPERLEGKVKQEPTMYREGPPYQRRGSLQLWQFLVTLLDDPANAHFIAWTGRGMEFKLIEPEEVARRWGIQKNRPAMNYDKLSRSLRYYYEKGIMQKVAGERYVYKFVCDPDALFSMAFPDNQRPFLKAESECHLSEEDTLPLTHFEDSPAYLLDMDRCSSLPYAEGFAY
# Chain of ETV1 (P50549 whole entry): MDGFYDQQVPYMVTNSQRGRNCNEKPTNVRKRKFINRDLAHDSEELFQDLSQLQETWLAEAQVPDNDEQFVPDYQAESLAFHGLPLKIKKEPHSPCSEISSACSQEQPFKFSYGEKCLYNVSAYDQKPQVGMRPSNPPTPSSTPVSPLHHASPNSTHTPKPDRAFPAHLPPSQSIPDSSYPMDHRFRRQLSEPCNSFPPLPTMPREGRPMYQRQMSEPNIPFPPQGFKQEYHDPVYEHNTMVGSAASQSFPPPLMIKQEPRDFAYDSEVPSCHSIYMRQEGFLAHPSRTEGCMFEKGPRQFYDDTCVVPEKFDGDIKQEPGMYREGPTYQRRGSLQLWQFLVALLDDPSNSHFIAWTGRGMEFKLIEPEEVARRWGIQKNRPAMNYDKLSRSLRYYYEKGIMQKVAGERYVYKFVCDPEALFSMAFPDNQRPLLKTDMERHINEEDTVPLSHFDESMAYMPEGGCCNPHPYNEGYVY
# Chain of HSF1 (Q00613 whole entry): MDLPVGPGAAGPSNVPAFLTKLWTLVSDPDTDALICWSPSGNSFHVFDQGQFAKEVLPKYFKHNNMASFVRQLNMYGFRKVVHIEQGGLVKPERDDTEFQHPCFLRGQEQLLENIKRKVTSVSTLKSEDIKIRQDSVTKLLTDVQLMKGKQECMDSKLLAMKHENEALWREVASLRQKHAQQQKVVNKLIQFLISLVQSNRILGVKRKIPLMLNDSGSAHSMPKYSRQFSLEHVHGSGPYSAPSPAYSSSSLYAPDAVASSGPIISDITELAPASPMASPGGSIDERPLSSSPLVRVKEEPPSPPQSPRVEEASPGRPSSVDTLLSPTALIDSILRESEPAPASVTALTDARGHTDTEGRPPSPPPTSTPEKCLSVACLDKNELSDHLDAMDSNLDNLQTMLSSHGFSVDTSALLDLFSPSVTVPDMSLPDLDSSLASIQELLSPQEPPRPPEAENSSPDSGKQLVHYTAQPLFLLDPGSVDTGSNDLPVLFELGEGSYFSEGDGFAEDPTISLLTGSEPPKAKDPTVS
# Chain of CRX (O43186 whole entry): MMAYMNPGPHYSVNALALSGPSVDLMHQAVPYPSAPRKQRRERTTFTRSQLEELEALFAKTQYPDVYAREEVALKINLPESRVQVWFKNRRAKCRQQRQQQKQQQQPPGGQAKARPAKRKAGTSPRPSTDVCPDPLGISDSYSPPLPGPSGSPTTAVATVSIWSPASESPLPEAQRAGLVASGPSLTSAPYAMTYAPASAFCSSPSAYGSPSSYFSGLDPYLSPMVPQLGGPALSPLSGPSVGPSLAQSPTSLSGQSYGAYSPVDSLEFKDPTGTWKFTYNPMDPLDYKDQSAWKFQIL
# Chain of ELF4 (Q99607 whole entry): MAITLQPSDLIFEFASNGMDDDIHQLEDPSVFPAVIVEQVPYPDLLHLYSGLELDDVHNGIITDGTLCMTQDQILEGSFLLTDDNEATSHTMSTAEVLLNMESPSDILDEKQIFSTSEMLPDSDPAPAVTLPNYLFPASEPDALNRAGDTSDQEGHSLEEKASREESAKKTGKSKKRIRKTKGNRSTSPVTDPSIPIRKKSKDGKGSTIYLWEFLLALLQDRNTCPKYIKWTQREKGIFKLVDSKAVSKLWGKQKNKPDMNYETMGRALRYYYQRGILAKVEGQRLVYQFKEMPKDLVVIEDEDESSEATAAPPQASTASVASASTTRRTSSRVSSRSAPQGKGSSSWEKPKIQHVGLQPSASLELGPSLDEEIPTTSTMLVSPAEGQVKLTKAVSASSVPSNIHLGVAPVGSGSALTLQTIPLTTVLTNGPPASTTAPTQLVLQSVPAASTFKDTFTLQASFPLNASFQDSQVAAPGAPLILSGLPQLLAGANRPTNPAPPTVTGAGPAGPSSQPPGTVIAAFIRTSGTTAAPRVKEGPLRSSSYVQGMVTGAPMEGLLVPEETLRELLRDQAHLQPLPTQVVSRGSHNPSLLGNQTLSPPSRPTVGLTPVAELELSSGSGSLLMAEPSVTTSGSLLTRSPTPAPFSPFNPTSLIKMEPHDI
# Chain of SPIB (Q01892 whole entry): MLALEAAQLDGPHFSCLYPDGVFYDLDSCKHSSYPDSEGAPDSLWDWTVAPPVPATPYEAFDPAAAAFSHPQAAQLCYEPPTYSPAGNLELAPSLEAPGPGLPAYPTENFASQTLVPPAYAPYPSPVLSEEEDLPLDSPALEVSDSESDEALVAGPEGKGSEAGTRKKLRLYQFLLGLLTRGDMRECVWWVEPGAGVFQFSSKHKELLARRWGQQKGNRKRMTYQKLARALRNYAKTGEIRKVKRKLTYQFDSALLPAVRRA
sequence,measurement,setting,value
TGATTC,binding signal,FLI1,"1.12 fold enrichment (6-mer frequency, TF over GST control)"
same,binding signal,ELK1,"1.09 fold enrichment (6-mer frequency, TF over GST control)"
same,binding signal,GABPA,"1.1 fold enrichment (6-mer frequency, TF over GST control)"
same,binding signal,ERG,"1.08 fold enrichment (6-mer frequency, TF over GST control)"
same,binding signal,ELF1,"1.1 fold enrichment (6-mer frequency, TF over GST control)"
same,binding signal,EHF,"1.12 fold enrichment (6-mer frequency, TF over GST control)"
same,binding signal,SPI1,"1.06 fold enrichment (6-mer frequency, TF over GST control)"
same,binding signal,SPIB,"1.17 fold enrichment (6-mer frequency, TF over GST control)"
same,binding signal,ELK3,"1.02 fold enrichment (6-mer frequency, TF over GST control)"
same,binding signal,FEV,"1.03 fold enrichment (6-mer frequency, TF over GST control)"
same,binding signal,ETV5,"1.1 fold enrichment (6-mer frequency, TF over GST control)"
same,binding signal,HSF1,"1.18 fold enrichment (6-mer frequency, TF over GST control)"
same,binding signal,SPIC,"1.11 fold enrichment (6-mer frequency, TF over GST control)"
same,binding signal,ELF4,"1.07 fold enrichment (6-mer frequency, TF over GST control)"
same,binding signal,ETV2,"1.03 fold enrichment (6-mer frequency, TF over GST control)"
same,binding signal,ELF3,"1.12 fold enrichment (6-mer frequency, TF over GST control)"
same,binding signal,CRX,"1.12 fold enrichment (6-mer frequency, TF over GST control)"
same,binding signal,ETV1,"1.18 fold enrichment (6-mer frequency, TF over GST control)"
